Data taken from PubChem BioAssay (NCATS).
Results filed as inconclusive are left out. The source made the active and inactive calls. The call rests on the fitted dose curve; in most records, active means well fitted curve in the direction sought with a large enough effect; inconclusive means small, poorly fitted or top-dose-only effect, or another doubt; inactive means no such curve, though single readings can be large; an effect the other way counts as inactive or inconclusive. Square brackets hold non-standard residues; d marks the D form. Peptide text beside a SMILES is read from it. ξ: configuration not given here. ξL = CC(C)CC(N)C(=O)O

Legend:
[1] = U-118MG Cancer Cell Toxicity qHTS against the NCATS CANVASS Library (AID 1347351)
Summary of the method: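 Following a 4 h pre-incubation of 1000 seeded cells, compounds were pinned in an 11-pnt dilution series and left for 72 h; viability then came from CellTiter-Glo.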

[2] = HPAF-II 24hr Apoptosis Induction qHTS against the NCATS CANVASS Library (AID 1347356)
Summary of the method: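 500 HPAF-II cells/well; compounds in 11-pnt qHTS; 24 h, 37 C/5% CO2; Caspase-Glo 3/7 added, 15 min RT dark; luminescence read. Doxorubicin control.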

[3] = HEK293 18hr Apoptosis Induction qHTS against the NCATS CANVASS Library (AID 1347357)
Summary of the method: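 HEK293 cells (500/well, DMEM + 10% FBS) treated with an 11-point series for 18 h at 37 degrees C. Caspase-3/7 activity read by Caspase-Glo luminescence after 15 min at room temperature.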

[4] = HPAF-II 18hr Apoptosis Induction qHTS against the NCATS CANVASS Library (AID 1347360)
Summary of the method: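 HPAF-II cells at 500/well were exposed for 18 h at 37 C to an 11-point compound series. Caspase-3/7 activity was read by Caspase-Glo luminescence after 15 min at RT.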

[5] = HEK293 12hr Apoptosis Induction qHTS against the NCATS CANVASS Library (AID 1347361)
Summary of the method: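 HEK293 cells (500/well) were exposed to an 11-point qHTS concentration series for 12 hours at 37 degrees C. Caspase-3/7 activity was then read by DEVD-substrate luciferase luminescence after 15 min at room temperature.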

[6] = test system: NAD(P)H diaphorase (Clostridium kluyveri); assay: Diaphorse counterscreen qHTS: Assay Interference Panel against the NCATS CANVASS Library (AID 1347362)
Summary of the method: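 Clostridium kluyveri diaphorase in PBS with 0.01% Tween-20 was preincubated 15 min at room temperature in the dark with compounds (11-point series). Resorufin fluorescence (ex 525/20, em 598/25) was read 5 min after adding resazurin/NADH.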

[7] = KB-3-1 Cancer Cell Toxicity qHTS against the NCATS CANVASS Library (AID 1347366); further: series mostly up to about 46 µM; nearly all actives have a fitted effect of over 75% in size
Summary of the method: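 KB-3-1 cells (500/well) in DMEM with 10% FBS were exposed to compounds for 72 h at 37C. Viability was read by CellTiter-Glo luminescence.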

[8] = MCF7 Cancer Cell Toxicity qHTS against the NCATS CANVASS Library (AID 1347369)
Summary of the method: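 MCF7 cells (500/well) were exposed 72 h at 37 °C to compounds in an 11-point series. Viability was read as ATP content by CellTiterGlo luminescence.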

[9] = qHTS for ATAD5 Antagonist screened against the NCATS CANVASS Library (AID 1347370);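 further: HEK293T cells carrying an ATAD5 luciferase reporter co-treated with 10 µM 5-fluorouridine; series mostly up to about 46 µM; nearly all actives have a fitted effect of over 65% in size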
Summary of the method: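 HEK293T-ATAD5 luc reporter, 2000 cells/well; 5hr attach; cpd + 10 uM 5-FUrd; 16hr 37C, 5% CO2. Readouts: CellTiter-Fluor fluorescence (1hr), then Amplite luciferase luminescence (30min RT).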

[10] = J3T Cancer Cell Toxicity qHTS against the NCATS CANVASS Library (AID 1347371);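 further: J3T is a canine glioma cancer cell line seeded at 500 cells per well; series mostly up to about 46 µM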
Summary of the method: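 Dog glioma J3T, 500 cells/well; cpd 11-pt qHTS; 72 hr, 37C/5% CO2; CellTiterGlo ATP luminescence readout.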

[11] = target: Nuclear receptor subfamily 1 group I member 3 (Homo sapiens) (UniProt Q14994); assay: qHTS for Constitutive Androstane Receptor (CAR) Antagonist screened against the NCATS CANVASS Library (AID 1347372);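 further: cells stimulated with 50 nM CITCO agonist so inhibition reflects antagonism; series mostly up to about 46 µM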
Summary of the method: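 Cells were seeded and left 4hr to attach, then received compound at 11 concentrations and 50 nM CITCO. Following 24hr incubation, fluorescence viability and luciferase luminescence were read sequentially.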

[12] = target: Nuclear receptor subfamily 1 group I member 3 (Homo sapiens) (UniProt Q14994); assay: qHTS for Constitutive Androstane Receptor (CAR) Agonist screened against the NCATS CANVASS Library (AID 1347373);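 further: every well also contained 1.5 µM PK11195 alongside the test compound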
Summary of the method: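 Luciferase read-out (ONE-Glo, 30 min RT) of CYP2B6-2.2kb promoter activity in double-stable HepG2-hCAR cells after 24hr compound exposure with 1.5uM PK11195 present; viability measured first by CellTiter-Fluor.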

[13] = 10-beta competent E. coli microbial cell viability qHTS against the NCATS CANVASS Library (AID 1347376); further: series mostly up to about 46 µM
Summary of the method: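 Luminescence from BacTiter-Glo ATP detection served as the viability read-out; bacteria (0.2 OD) had been incubated overnight at 37C with pin-transferred compounds at 11 concentrations.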

[14] = qHTS for H2AX Agonists against the NCATS CANVASS Library (AID 1347378)
Summary of the method: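 CHO-K1 cells (1000/well, overnight at 37C) exposed to compounds at several concentrations for 3 hr at 37C, 0.76% DMSO final. Lysates read by TR-FRET (phospho-H2AX S139 Eu-cryptate antibody / H2AX-d2 antibody) after 24 hr at room temperature; 665/615 nm ratio.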

[15] = qHTS for Inflammasome Signaling Inhibitors: IL-1-beta AlphaLISA screen against the NCATS CANVASS Library (AID 1347379);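 further: human THP-1 cells primed with LPS then triggered with ATP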
Summary of the method: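 THP-1, 1 hr compound pre-incubation, then LPS 250 ng/mL + ATP 1.25 mM (final); 16 hr total with compound; IL-1B AlphaLISA, ex 680/em 615 nm; 11-point qHTS, up to 57.5 uM final.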

[16] = Cytotoxicity qHTS for assessment of Hepg2 cells membrane integrity screened against the NCATS CANVASS Library (AID 1347387)
Summary of the method: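 LDH release read by fluorescence (560 nm ex/590 nm em) after CytoTox-ONE addition and 10 min RT; signal tracks lysed cells. HepG2, 2000 cells/well, plated overnight; compound 5 hr, 37C, 5% CO2, final 0.59 nM - 46 uM, 11 points.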

[17] = Secretion counterscreen for inhibitors of the SERCaMP assay screened against the NCATS CANVASS Library (AID 1347390);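 further: light from luciferase secreted into medium read as a measure of general secretion; series mostly up to about 77 µM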
Summary of the method: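 SH-SY5Y cells with constitutively secreted GLuc reporter, 1000 cells/well, treated 20 h at 37C with compounds at 0.001 - 77 uM final; secreted luciferase read as luminescence after coelenterazine; Brefeldin A as positive control.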

[18] = Vero-766 cells viability qHTS against the NCATS CANVASS Library: Counterscreen for Zika virus inhibition assay (AID 1347394); further: series mostly up to about 46 µM; nearly all actives have a fitted effect of over 60% in size
Summary of the method: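 Vero 766 cells (1000/well), without Zika virus, were exposed to compounds for 72 h at 37C. Viability was measured by CellTiter Glo luminescence. Media-only wells served as 100% inhibition.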

[19] = Viability qHTS for inhibitors of the SERCaMP assay screened against the NCATS CANVASS Library (AID 1347400); further: series mostly up to about 92 µM; nearly all actives have a fitted effect of over 70% in size
Summary of the method: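 CellTiter-Glo luminescence readout after 48 h compound exposure (11-pnt qHTS series) of SH-SY5Y-GLuc SERCaMP MJH297 cells seeded at 1000 cells/well; bortezomib positive control.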

[20] = Redox Reaction Profiling qHTS: Assay Interference Panel against the NCATS CANVASS Library (AID 1347401)
Summary of the method: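 Quantitative HTS over an 11-point series was run in HEPES pH 7.3 with 50 mM NaCl, 200 uM DTT and 5 uM resazurin. Initial and 15-min resorufin fluorescence readings were taken.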

Measured: Potency

Chain of Nuclear receptor subfamily 1 group I member 3 (Homo sapiens) (Q14994 whole entry, looked up): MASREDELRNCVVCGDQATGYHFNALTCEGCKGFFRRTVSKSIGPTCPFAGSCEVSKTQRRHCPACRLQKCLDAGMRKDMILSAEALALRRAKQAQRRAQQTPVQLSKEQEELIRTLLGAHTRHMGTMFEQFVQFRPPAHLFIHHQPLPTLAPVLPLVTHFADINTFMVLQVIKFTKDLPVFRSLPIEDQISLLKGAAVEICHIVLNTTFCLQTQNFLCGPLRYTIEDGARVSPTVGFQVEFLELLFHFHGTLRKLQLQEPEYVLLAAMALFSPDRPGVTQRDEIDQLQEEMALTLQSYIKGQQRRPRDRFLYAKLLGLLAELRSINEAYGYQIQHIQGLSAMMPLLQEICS

C=CC(C)(C)C(=O)[C@@H](C)[C@@H]1CC[C@@](C)(C=C)O1
inactive: [1] | [2] | [3] | [4] | [5] | [6] | [7] | [8] | [9] | [10] | [11] | [12] | [13] | [14] | [15] | [16] | [17] | [18] | [19] | [20]

CN1CC[C@@]2([C@@]34CCN(C)[C@@H]3Nc3ccccc34)c3ccccc3N[C@@H]12
inactive: [1] | [2] | [3] | [4] | [5] | [6] | [7] | [8] | [9] | [10] | [11] | [12] | [13] | [14] | [15] | [16] | [17] | [18] | [19] | [20]

CC[C@@H](C)[C@H]1NC(=O)C(CC(C)C)NC(=O)[C@@H](CC(C)C)NC(=O)[C@H](Cc2c[nH]c3ccccc23)NC(=O)CNC(=O)[C@@H](CC(N)=O)NC1=O (stereo partly drawn) (cyclo(GW[dL][ξL][dI][dN]))
inactive: [2] | [3] | [4] | [5] | [6] | [9] | [11] | [12] | [13] | [14] | [15] | [17] | [18] | [20]

COc1ccc(-c2oc3cc(OC)cc(OC)c3c(=O)c2O)cc1
inactive: [1] | [2] | [3] | [4] | [5] | [6] | [7] | [8] | [10] | [11] | [12] | [13] | [14] | [15] | [16] | [18] | [20]

CC[C@H]1[C@@H](C)[C@@H](c2cc(OC)c(OC)cc2OC)[C@H](C)[C@@H](c2cc(OC)c(OC)cc2OC)[C@@]12C=C(OC)C(=O)C=C2OC
inactive: [2] | [3] | [5] | [8] | [10] | [11] | [12] | [13] | [16] | [20]
